± gives the standard deviation.

22 compounds from the supplement of paper PMC3484114 can be followed below.

For the assay, the system named is OVCAR-3-derived ovarian cancer stem-like cells (spheroids). Kind of assay: cell growth relative to untreated control; higher = more growth (less inhibition). As to conditions: 2.29 µM; 96 h. An outline of the steps: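 Percent growth was calculated against untreated wells once blanks were subtracted and Grubbs outliers removed. The cells were OVCAR-3 spheroid-derived stem-like cells, trypsinized and plated at 50,000 cells/mL in stem cell medium on ultra-low attachment 96-well plates for a 24 h preincubation. They were then exposed to compounds at 2.29 uM for 96 h at 37°C, 5% CO2, in 4 replicate wells, and viability was measured by TOX8 resazurin fluorescence (ex 560/em 590 nm) after 4 h.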
In turn, `O=C1c2ccccc2C(=O)c2c(O)c(NCCNCCO)cc(O)c21` came in with a cell growth of 82.8 ± 24%.

Regarding `C=C(Cl)C(Cl)(CBr)CCC(Br)C(C)(C)Cl` (configuration not stated), the cell growth came out at 70.7 ± 16%.

In turn, `Cc1c(Cl)ccc2c1NC(=O)C2(O)C(C(=O)c1ccccc1)c1ccccc1` (configuration not stated) registered a cell growth of 107 ± 48%.

Consider `O=C(CC(=O)c1ccccc1)CC(O)(c1ccccc1)c1ccccc1`, for which the cell growth is 124 ± 18%.

With `COc1ccc(C2c3cc4c(c(OC)c3CC3OCC(=O)C32)OCO4)cc1OC` (configuration not stated), the cell growth was determined as 41.3 ± 11%.

`CC(=O)SC(SC(C)=O)SC(C)=O` showed a cell growth of 97.1 ± 26%.

Compound `O=Cc1cc([N+](=O)[O-])no1` had a cell growth of 115 ± 26%.

In the case of `CCCCCCCCCCCCC(O)C(=O)O` (configuration not stated), the cell growth is 115 ± 19%.

On to `COc1cc(-c2cc(=O)c3c(OC)c(OC)c(OC)c(OC)c3o2)cc(OC)c1OC`, for which the cell growth worked out at 79 ± 21%.

`C=C(C#N)C(=O)OCC(CC)CC.C=C(C#N)C(=O)OCC(CC)CC.CS(C)=O.CS(C)=O.Nc1c(N=Nc2ccc(-c3ccc(N=Nc4cc(S(=O)(=O)[O-])c5ccccc5c4N)cc3)cc2)cc(S(=O)(=O)[O-])c2ccccc12.[Pt+2]` yielded a cell growth of 107 ± 14%.

For `CCCCCCCCCCCCCCCCCCOCC(COP(=O)([O-])OCC[N+](C)(C)C)OC` (configuration not stated), the cell growth came to 93 ± 25%.

In turn, `COC(=O)C[S+]([O-])c1ccccc1` (configuration not stated) came in with a cell growth of 84.6 ± 18%.

In the case of `O=S(=O)(O)SC/C=C/CSS(=O)(=O)O`, the cell growth turned out to be 143 ± 16%.

Regarding `COc1cc(C(C)c2cc3c(cc2OCCO)OCO3)cc(OC)c1OC` (configuration not stated), the cell growth was 24.7 ± 6.7%.

For the compound `CN(C)c1ccc(/C=c2/sc3nc(=O)c(-c4ccccc4NC(=O)C(F)(F)F)nn3c2=O)cc1`, the cell growth turned out to be 83.4 ± 18%.

In turn, `COc1cc(/C=C2\S/C(=N/Nc3nc(-c4ccc(Br)cc4)cs3)NC2=O)cc(OC)c1OC` had a cell growth of 91.9 ± 19%.

For the compound `Cc1ccc(S(=O)(=O)NC(=O)NC2=NC(C)(C)N(c3ccc(Cl)c(Cl)c3)C(N)=N2)cc1`, the cell growth was 84.1 ± 23%.

`Cc1ccccc1NC(=O)C(=O)C(C(=O)c1ccccc1F)C1OC(=O)c2ccccc21` (configuration not stated) registered a cell growth of 94.9 ± 13%.

`COc1ccc(OC)c(-c2cc(=O)c3c(OC)c(OC)c(OC)c(OC)c3o2)c1` showed a cell growth of 128 ± 50%.

`Nc1nc2c(ncn2[C@@H]2O[C@H](CO)[C@@H](O)[C@H]2O)c(=O)[nH]1`: the cell growth worked out at 107 ± 11%.

In the case of `CC(C)c1ccc2nc3ccc(C(=O)NCCN(C)C)cn3c(=O)c2c1`, the cell growth is 79.4 ± 21%.

`CN1CCC23c4ccccc4NC1C21CCN(C)C3Nc2ccccc21`: the cell growth was 118 ± 10%.
